Laboratory results: the supplement of paper PMC3334620
The full ranking holds about 33,000 sequences; the median of “E-score (-0.5 to 0.5)” is about -0.021, and the highest 2% start at about 0.32. The sample as a whole holds a higher share of the highest values than the screen did.

Each sequence was assayed against T1, Zap1 (UniProt P47043) (assay: PBM E-score (8-mer binding enrichment) (E-score (-0.5 to 0.5)); higher = stronger / more preferred TF binding). Conditions: protein concentration: 200 nM; construct: GST-full length.
T1 sequence: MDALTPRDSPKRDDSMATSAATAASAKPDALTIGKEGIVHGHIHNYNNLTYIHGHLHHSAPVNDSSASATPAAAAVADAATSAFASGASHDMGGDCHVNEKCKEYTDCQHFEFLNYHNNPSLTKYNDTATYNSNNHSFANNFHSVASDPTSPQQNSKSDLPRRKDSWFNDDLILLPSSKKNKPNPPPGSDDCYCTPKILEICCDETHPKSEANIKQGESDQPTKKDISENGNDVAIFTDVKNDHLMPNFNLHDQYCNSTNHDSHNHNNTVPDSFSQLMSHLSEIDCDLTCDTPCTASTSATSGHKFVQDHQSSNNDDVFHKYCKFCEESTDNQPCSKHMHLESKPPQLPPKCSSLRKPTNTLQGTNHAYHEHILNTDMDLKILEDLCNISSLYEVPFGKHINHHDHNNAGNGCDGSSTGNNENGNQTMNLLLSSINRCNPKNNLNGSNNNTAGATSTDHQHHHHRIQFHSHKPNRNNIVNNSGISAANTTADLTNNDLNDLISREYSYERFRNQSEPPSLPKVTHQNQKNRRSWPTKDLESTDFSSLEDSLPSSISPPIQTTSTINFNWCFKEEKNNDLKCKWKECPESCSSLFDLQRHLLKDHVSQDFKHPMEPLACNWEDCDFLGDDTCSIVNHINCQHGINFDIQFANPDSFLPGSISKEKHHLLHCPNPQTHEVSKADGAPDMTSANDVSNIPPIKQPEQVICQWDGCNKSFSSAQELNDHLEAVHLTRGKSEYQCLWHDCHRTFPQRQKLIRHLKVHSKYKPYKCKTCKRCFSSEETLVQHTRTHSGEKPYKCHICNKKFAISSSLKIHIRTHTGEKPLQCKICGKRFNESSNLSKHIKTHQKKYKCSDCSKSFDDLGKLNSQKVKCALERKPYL
Experimental: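 Universal 'all 10-mer' protein binding microarrays (Agilent AMADID 015681) probed with GST-tagged S. cerevisiae TFs (full-length or DBD) made by in vitro transcription/translation (PURExpress), about 100-200 nM. Bound TF was detected with fluorescent anti-GST. Each ungapped 8-mer (which stands for itself and its reverse complement) is scored by the PBM enrichment score (E-score), a modified Wilcoxon-Mann-Whitney statistic from -0.5 to +0.5, computed with the Universal PBM Analysis Suite. Scale: above 0.35 generally sequence-specific binding.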

Sequence	PBM E-score
GACCCAAA	0.299
ATCGTGCG	0.158
ACCTTTAT	0.352
GCACCTTA	0.112
GAACCCGA	0.0725
CAAGGCGC	-0.141
AGGGTACA	0.337
CAGTTACC	0.208
CATGTGCA	0.0255
GACCCGGA	0.118
AGGGTCAA	0.416
CGTAGTTC	-0.125
AGCGACGC	-0.162
GAAGGTAC	0.178
GGGTCACA	0.398
CAAGGTCG	0.263
CTACCGCA	0.00616
AACGGGTA	0.375
ATGTAACA	0.153
ATCTTTAA	0.206
ACCAGCGC	-0.0562
AAGTTCAC	-0.108
ACGTTGAG	-0.0801
ACGCGATC	-0.143
ACGGGTCG	0.116

Sequence	PBM E-score
ATCCAACA	0.0629
CGAGTAAG	0.119
CCAAGTTA	0.0627
GACAAAGC	-0.143
ACTGCACT	-0.149
ACGGATGG	-0.0981
CAGCATGG	-0.00544
ACGTTGGG	-0.01
CGTAGCGA	-0.251
AAGTGGCC	0.0931
AGGTAACG	0.19
CAGCTGGA	-0.131
CTCCATGC	-0.229
ACTGTCGA	-0.0508
ACCTCGTC	0.0929
CGTATCCA	-0.133
AAGTAACT	-0.0363
GACCCTAC	0.311
GACTGTAC	-0.147
CACCCTGG	0.169
AACCACCC	0.353
AGGGTACT	0.441
CACGGTCA	0.262
ACACTCGT	-0.0522
AATTAACC	0.327

Sequence	PBM E-score
TCGACTCA	-0.0722
CCGATCGG	0.13
CTCAGGCA	-0.158
GGAGTTTA	-0.0721
AACCCCCT	-0.187
TCCACCCA	-0.233
TCCGCGAA	0.05
CGCTTTAG	-0.136
ATAGGTTA	0.46
AGCCTGAT	-0.177
CGTACGAC	-0.126
CGTTGCGA	-0.126
ATTAATAC	0.344
ACGGTTCT	0.0709
CACCATGA	0.00417
TAGAGTCA	-0.166
TATTAATA	0.0379
GAGTAACC	0.399
GGGGTAAC	0.37
GACCCACC	0.245
GGAGTTAA	0.029
GCGGGTAC	0.256
ACCTCGAT	0.245
ATCTGGAA	-0.00838
CTGTTAAA	0.0123

Sequence	PBM E-score
ACTAGCCG	-0.177
CCCAAGAC	-0.045
AGTCTAGA	-0.295
CGGGTCAG	0.28
TAACCTTA	0.39
AACCTTTC	0.324
AGAGGTCC	0.201
GGTTGCGA	0.335
CAACCCCG	0.211
AGCAACCC	0.239
ATCCCCTA	0.0194
AAAACCAC	0.197
ATAGGTAC	0.36
CAGGTTAC	0.424
ACTCTTGC	0.0703
CCAGAAGA	-0.0769
TCTCGCCA	-0.206
TAGCCAGA	-0.00683
ACCTTTCC	0.107
CGGGGTTC	0.168
ATTCTTGA	0.0771
AAAAAGGG	0.243
CCCTGCCA	-0.00313
AGCTCTCG	-0.212
AACCCCGT	0.277

Sequence	PBM E-score
ATAGGTTG	0.16
CGGACCCA	0.195
AGGTCATC	0.373
AACCCGAT	0.31
AGACTGGG	-0.141
CACTTTAC	0.0657
CACCTTTC	0.0949
ACGACCCT	0.348
ACCTTAAT	0.302
GGTTAGTA	0.325
AGAACCAA	0.148
CACTGCGC	-0.192
GTTTGGAA	0.116
ACGTTATA	0.137
CTGGGTTC	0.0979
GGGTCAGA	0.0808
AACAGGGT	0.348
ACCTAGGG	0.119
ATGACCAC	0.289
AATGTCTA	0.00891
CATAGTGC	-0.16
CGTGAAGC	-0.326
AGTATCCG	-0.013
AAGGTCGC	0.193
AACCCCAC	0.344

Sequence	PBM E-score
GGTCACAA	0.393
ACAATGGA	0.159
CTCTGCAG	-0.126
TACCGGTA	0.355
AGATATCT	0.0317
AGGTTAAC	0.405
GAGGTCAC	0.392
GGATAAAC	0.149
ACCCGGTC	-0.0272
CTAGTTAA	0.144
GACAAACC	0.124
AACTAACA	0.153
CACAACCA	0.343
CTTGCGAA	0.139
AAACCTTA	0.288
AGGTTGTA	0.338
CAGGCGAC	-0.117
CCGGCCTC	-0.0295
GCGTGACC	0.326
ACAAAAAA	0.317
ACTCATGC	-0.147
CGTACAGA	-0.231
GCCCTACC	0.0168
AACCTCCT	0.158
ACTGTTCT	-0.0178

Sequence	PBM E-score
AAGGTCAA	0.279
CGTAATCA	0.196
GTTACAAA	0.343
CCGTAACG	0.0821
AACTTTAT	0.0578
CAAGACTC	-0.0977
AACCCCAT	0.359
GCCGCATA	0.102
GGCGTACC	0.0458
AACCCTGT	0.419
ACCTTAGG	0.216
AGATGGAT	-0.254
AGCCTAAT	-0.212
GTAGCACA	0.017
AGGTTGTC	0.242
AGTACCTA	0.299
ATGGGTTA	0.455
AGATACCC	0.325
CTTCAGTA	0.0193
AACCACAT	0.234
AGCCACAG	-0.199
ACAATGCA	0.0982
ACTAACTG	0.126
ACGTAACC	0.411
CCATAAAC	0.0419

Sequence	PBM E-score
ACCCTTCC	0.281
AGGGTCAC	0.417
ACCCTCAA	0.361
AAATGGGA	-0.0864
CAGGTACG	0.0402
AAGCCTGT	-0.128
ACAGGTCG	0.0832
GTAAATCA	0.207
ACACTTGG	0.0219
CCTTAAGG	0.411
ACGCGAAG	0.0536
ACTGCTAG	-0.269
AAGGGTGA	0.293
AAGGTATG	0.226
AGGTACTC	0.261
ACCGCAAG	0.153
ACCCTTTA	0.415
AACCCCTC	0.353
CCTCTAAG	0.139
GCATGGAA	-0.169
CGGTTACA	0.411
CCAGGGTC	0.19
ACCCTCCT	0.189
AGATGCGG	0.0772
AAAGGTGA	0.25

Sequence	PBM E-score
GACCTTCA	0.0992
CAAGATGC	-0.0715
GAAGCCCC	-0.272
AGTGGTCA	0.197
GCCCTTTA	-0.0495
CGGTCATA	0.201
ACCCAAAA	0.345
AAGGTTCC	0.317
AATCAAAG	0.0185
CCTGGGGA	-0.183
TACGACGA	-0.0483
ACAACCTG	0.23
AAGTTACA	0.169
GGGTTAAA	0.443
ACGGGTAC	0.231
CAGGTTCC	0.0995
AAAACCCT	0.362
CAGTAGGA	-0.247
ACCCCTAC	0.293
